From the supplement of paper PMC3334620
Over roughly 33,000 sequences, “E-score (-0.5 to 0.5)” has its median near -0.017; the highest 2% begin near 0.3. Shown is part of a subset that was picked to be rich in the highest values.

Each sequence was assayed against T1, Sut1 (UniProt P53032) (assay: PBM E-score (8-mer binding enrichment) (E-score (-0.5 to 0.5)); higher = stronger / more preferred TF binding). Details: protein concentration: 200 nM; construct: GST-full length.
T1 sequence: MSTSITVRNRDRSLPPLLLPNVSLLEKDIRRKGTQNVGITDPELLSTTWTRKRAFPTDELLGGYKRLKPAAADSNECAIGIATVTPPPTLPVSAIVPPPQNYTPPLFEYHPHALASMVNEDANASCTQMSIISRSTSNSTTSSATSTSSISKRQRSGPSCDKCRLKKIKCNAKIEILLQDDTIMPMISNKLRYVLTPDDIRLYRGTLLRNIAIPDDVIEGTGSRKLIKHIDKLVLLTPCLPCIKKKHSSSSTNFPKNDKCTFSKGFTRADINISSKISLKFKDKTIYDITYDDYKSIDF
Description: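 Universal 'all 10-mer' protein binding microarrays (Agilent AMADID 015681) probed with GST-tagged S. cerevisiae TFs (full-length or DBD) made by in vitro transcription/translation (PURExpress), about 100-200 nM. Bound TF was detected with fluorescent anti-GST. Each ungapped 8-mer (which stands for itself and its reverse complement) is scored by the PBM enrichment score (E-score), a modified Wilcoxon-Mann-Whitney statistic from -0.5 to +0.5, computed with the Universal PBM Analysis Suite. Scale: above 0.35 generally sequence-specific binding.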

Row | Sequence | PBM E-score
1 | ACCCCCGG | -0.0829
2 | CCAACTCC | 0.387
3 | GACTGATA | 0.0856
4 | CGGGTTGA | -0.223
5 | CCGGAGGC | 0.156
6 | GGGAGAAA | -0.0502
7 | CCACTTTA | 0.0316
8 | AACTCGGA | 0.341
9 | GAGCCACC | -0.264
10 | CAGTTGAA | -0.00817
11 | TATTCGCA | 0.0506
12 | CTTACTTA | 0.11
13 | CATGAAGC | -0.0952
14 | AACGGAGT | 0.478
15 | GCTACTCA | 0.0293
16 | ATACAAAA | 0.288
17 | CCACCCCA | -0.221
18 | ACTGTCAA | -0.099
19 | AGATATAT | 0.301
20 | GTCCGTCA | 0.253
21 | CAATAAAA | 0.136
22 | CATGCGTA | -0.0829
23 | GTGGGAAA | -0.0448
24 | GAAAACAA | 0.184
25 | GACACCGC | -0.0517

Row | Sequence | PBM E-score
26 | GCTCCGCA | 0.227
27 | CCGACAAA | 0.313
28 | CGCATAAG | -0.0216
29 | AGGGGCGG | -0.158
30 | GATTCGGA | 0.385
31 | AGTAATTG | 0.0745
32 | AGCAAATC | 0.142
33 | CGAGGAAG | 0.0543
34 | CTGAACAC | -0.0309
35 | GGGAATAA | 0.233
36 | AGGGGATC | -0.134
37 | ATACTATC | 0.202
38 | AAATCCGT | 0.149
39 | TAGTCGGA | 0.317
40 | AAATAACT | 0.228
41 | ACTTAGCC | -0.129
42 | AGCTCCGA | 0.464
43 | CTCCGCGA | 0.35
44 | CAACGGAC | 0.291
45 | CGAGGGTC | -0.194
46 | ATATTATG | 0.362
47 | GAAACAAC | 0.107
48 | TCAAGAAA | 0.316
49 | CTTGAACA | 0.0785
50 | AGACGGAG | 0.322

Row | Sequence | PBM E-score
51 | AAACCTTA | 0.203
52 | CTTTTGAA | 0.152
53 | CGAGAATC | 0.0357
54 | ATGGTCGG | 0.0544
55 | CTCCCGGA | 0.232
56 | AAACTCCA | 0.297
57 | TACAGGCA | 0.085
58 | ACCCATGA | -0.124
59 | ACAGTGTC | -0.114
60 | CACCGGTA | -0.12
61 | CGATTCCG | 0.314
62 | TAACTCCA | 0.143
63 | CGTTCGGC | -0.0654
64 | ATTTAACC | 0.154
65 | ACGGAGTC | 0.46
66 | GCTCCGAA | 0.439
67 | AGGCCTTA | -0.127
68 | CGCACACA | -0.161
69 | GACGGAGC | 0.231
70 | AATTTCTA | 0.285
71 | CCTGGTCA | -0.307
72 | AATTGTAC | 0.146
73 | CTTACTCC | 0.365
74 | ATCGGAGA | 0.416
75 | CTGGTTTA | -0.0882

Row | Sequence | PBM E-score
76 | GGCCCGCA | -0.113
77 | CTGCTGTA | -0.0764
78 | CGAAGTCA | -0.081
79 | ATATAACC | 0.0866
80 | ATTTAACA | 0.213
81 | AAATATTC | 0.207
82 | CAGGTGAC | -0.157
83 | CAGCCCGA | -0.211
84 | AAACCGGC | 0.0626
85 | CCAACGGA | 0.207
86 | AAGATAAA | 0.199
87 | CACTCTGA | -0.165
88 | ACAGAACG | -0.0202
89 | CGGCTCAG | -0.117
90 | CGCCGTTC | -0.157
91 | ACTATGGG | -0.155
92 | CTACCGGA | 0.222
93 | AGCCGTGA | -0.0248
94 | GCATCGGC | -0.241
95 | AATCCGCG | -0.103
96 | TATCGGAA | 0.26
97 | ACCGGCAA | -0.198
98 | CCCGAAGG | -0.0908
99 | AATTCCAT | 0.0698
100 | GGACAGTA | 0.184

Row | Sequence | PBM E-score
101 | CAATTTAA | 0.317
102 | CTAGGCCA | -0.145
103 | GACTCGCC | -0.158
104 | GTTACACA | -0.2
105 | ACCCTATC | 0.0201
106 | ACTACAAC | 0.266
107 | ATGTAATG | 0.23
108 | CGCGGAGA | 0.387
109 | ATTGACCG | 0.0305
110 | AAATCGGA | 0.397
111 | ATTCTCCA | -0.0299
112 | CGAGTATA | 0.0489
113 | GCGGAGCC | 0.113
114 | CCCCAATC | -0.327
115 | ATATTAAA | 0.37
116 | GGTAATAA | 0.188
117 | AGTGATTA | 0.0842
118 | GCTAAAGC | -0.0213
119 | AATTCGGA | 0.396
120 | CTTATATA | 0.334
121 | CTCTGAGA | -0.0987
122 | AAAAGCAA | 0.242
123 | CTCTCGAA | -0.282
124 | TAATATAA | 0.306
125 | GGCTTTAC | 0.113

Row | Sequence | PBM E-score
126 | GGGACTTA | -0.0858
127 | ACTCCGCG | 0.476
128 | CTAAATAG | 0.0251
129 | CCGGAGCC | 0.396
130 | CCTACTAC | -0.0856
131 | GTAGACAA | 0.157
132 | GTCCGAAA | 0.447
133 | CCCTCGAC | -0.327
134 | ATTCTCAG | 0.00054
135 | CTTCCGAA | 0.233
136 | GAAACTTC | 0.0956
137 | AACTAACC | 0.336
138 | AACCAGCT | -0.0518
139 | GACCGGGC | -0.0226
140 | AGAGTAGA | 0.163
141 | CAGTACGA | -0.0772
142 | ACTCCGAC | 0.489
143 | CGGAGTAC | 0.487
144 | TGAGTAAA | 0.0705
145 | CAGTTGGC | -0.162
146 | AGGAGCGA | -0.00713
147 | CTTCGGGC | -0.277
148 | GCGCTAGC | -0.26
149 | CCTTCGGC | -0.233
150 | GCTCGGCC | -0.204

Row | Sequence | PBM E-score
151 | ATCATTAA | 0.305
152 | CATATATG | 0.0281
153 | AATACAAA | 0.348
154 | GTCTCCGA | 0.338
155 | CGCCATTA | 0.0246
156 | CCCTCCGG | 0.00905
157 | GTAATTCA | 0.182
158 | AATATAGT | 0.244
159 | TATGATAA | 0.233
160 | CGGAGAAA | 0.391
161 | ACTTGAAC | 0.157
162 | GTCCGTTA | 0.376
163 | TACACCCA | 0.036
164 | ACCTGAGA | -0.0623
165 | CTATCAAC | 0.208
166 | CCGACACC | -0.0623
167 | CCCCGAGC | 0.163
168 | CGAGTTAC | 0.0146
169 | TATACGAA | 0.194
170 | ACGTATTC | -0.0472
171 | ACTACTCT | -0.0164
172 | GTACGGAA | 0.22
